# Assay results: the supplement of paper PMC3334620
# Over roughly 33,000 sequences, “E-score (-0.5 to 0.5)” has its median near -0.0014; the highest 2% begin near 0.25. The entries come from a sample that favours the highest values as a whole.
# Target: T1, Cad1 (UniProt P24813)
# T1 sequence: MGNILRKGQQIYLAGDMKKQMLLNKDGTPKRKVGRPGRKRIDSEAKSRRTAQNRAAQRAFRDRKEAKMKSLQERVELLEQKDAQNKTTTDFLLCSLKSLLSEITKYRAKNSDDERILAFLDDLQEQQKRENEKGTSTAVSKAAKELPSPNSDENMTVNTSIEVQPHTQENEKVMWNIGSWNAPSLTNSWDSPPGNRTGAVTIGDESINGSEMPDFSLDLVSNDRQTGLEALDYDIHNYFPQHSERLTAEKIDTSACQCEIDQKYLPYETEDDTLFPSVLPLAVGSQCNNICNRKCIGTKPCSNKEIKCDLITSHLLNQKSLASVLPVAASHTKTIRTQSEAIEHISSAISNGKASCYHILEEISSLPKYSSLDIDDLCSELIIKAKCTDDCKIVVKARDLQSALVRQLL
# Assay: PBM E-score (8-mer binding enrichment) (E-score (-0.5 to 0.5)); higher = stronger / more preferred TF binding
# Settings: protein concentration: 100 nM; construct: GST-full length
# Protocol: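 Universal 'all 10-mer' protein binding microarrays (Agilent AMADID 015681) probed with GST-tagged S. cerevisiae TFs (full-length or DBD) made by in vitro transcription/translation (PURExpress), about 100-200 nM. Bound TF was detected with fluorescent anti-GST. Each ungapped 8-mer (which stands for itself and its reverse complement) is scored by the PBM enrichment score (E-score), a modified Wilcoxon-Mann-Whitney statistic from -0.5 to +0.5, computed with the Universal PBM Analysis Suite. Scale: above 0.35 generally sequence-specific binding.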
row,Sequence,PBM E-score
1,ATTATGTA,0.311
2,GTATCTTA,0.287
3,AAAATTGT,0.167
4,AATTCGCC,0.154
5,CACACTCA,0.194
6,AGAGTGTC,0.198
7,CAACATAA,0.255
8,GCGCGTAA,0.293
9,GCGCAGAA,0.262
10,AATATCGT,0.272
11,ATCCCTTG,-0.131
12,CTCAGCAC,0.0326
13,CAATTACA,0.241
14,ACTATATA,0.251
15,AGTACGCC,-0.293
16,AGGCAGGG,-0.133
17,CGCGAAAA,0.246
18,CGAGGCAG,0.0833
19,CTATATAA,0.0617
20,CGCGCTAG,0.238
21,ATGTAAGA,0.227
22,AATTATCT,0.282
23,ACCGATGG,-0.143
24,AGTAAGCC,0.156
25,ATCAACCC,0.0896

row,Sequence,PBM E-score
1,CTTTGTTC,0.0827
2,CAATGATA,0.0335
3,AATATCAA,0.138
4,GCATATGA,0.118
5,CCCGCGTC,0.0369
6,ATAAACCC,0.0626
7,AAAAGTAT,0.0548
8,GCAGTTAC,0.128
9,ACTTACAT,0.0914
10,ATGCGCAT,0.334
11,ATTATAAG,0.186
12,ATTTTATA,0.221
13,AGCGAACA,0.195
14,ATCATTGG,-0.0561
15,ACTAGATA,0.0286
16,CAGTGGAA,-0.0557
17,AGCGTACG,0.00701
18,AAGCGCTG,0.212
19,ATAACTCC,0.0565
20,GGCGTTAC,-0.0303
21,GGAAAAGA,-0.191
22,AAAATTTG,0.196
23,ATCGCCCG,-0.0312
24,GCATTAAA,0.103
25,ACGCTAGC,-0.0932

row,Sequence,PBM E-score
1,ACGGATAT,0.254
2,ACATATAC,0.0911
3,GTATTAAC,-0.0392
4,AATTATGA,0.297
5,ATGGTCGC,-0.127
6,CCAATTGA,0.0388
7,GCCCTAAA,-0.269
8,CTTTGTAC,0.0743
9,TAGCGCCA,0.0297
10,AAATTACC,0.081
11,AGCCTACC,-0.282
12,ACATCCCG,0.147
13,CATGCCAG,-0.0523
14,CTTGGGGA,0.0866
15,CCAAGACC,-0.0342
16,CACAAGCG,-0.145
17,CAACCGCG,0.297
18,ACGAATAT,0.268
19,GTTCGGAA,0.174
20,TAGTAACA,0.255
21,ATACCATG,-0.0699
22,ATATCCCA,0.0408
23,ATCGATGG,0.0786
24,AAAGTCAT,0.074
25,ACATGGAT,0.0578

row,Sequence,PBM E-score
1,AGAATTCT,0.278
2,GTTACTCA,0.182
3,AACGAAAT,0.303
4,GCGATCGA,0.248
5,ATCGATTC,0.0832
6,ATAGGTGA,-0.0537
7,TATTAAAA,0.194
8,CCATATTA,0.148
9,AAAAATTA,0.254
10,TAATGATA,0.251
11,GACAAGTC,0.00519
12,ATTGCGCG,0.307
13,AATAAGCT,0.234
14,AGGTGTAG,-0.128
15,ACTAATAG,0.325
16,GATTTCGC,0.28
17,GCTCGGTA,-0.203
18,AAGCCATC,0.0891
19,ATACTCTG,0.0457
20,AACGCGCG,0.282
21,AGAGACCT,-0.104
22,TAACGAAA,0.26
23,ACTCCACT,-0.0657
24,CAGTCCAG,-0.0544
25,AGCACACT,-0.0625

row,Sequence,PBM E-score
1,CAACTCGA,0.175
2,CAGCTGAC,0.182
3,AGTAAACA,0.182
4,CCTAATTC,-0.115
5,GCGAGTTA,0.0928
6,CATTAGTA,0.304
7,GGTAGTCA,-0.206
8,CGATTGTC,0.174
9,GATTAAAC,0.0432
10,AAATCGTC,0.0296
11,CGCTACTA,0.276
12,CCATAGTC,-0.0534
13,AGTAGATA,0.282
14,CAACATCG,0.0708
15,TGGGAACA,-0.0827
16,GACTAAAA,0.114
17,ACGGCGTA,0.0105
18,TGACCGCA,0.0752
19,ATAGGCAT,-0.202
20,GGGTGGCA,-0.124
21,CCATTCTC,-0.114
22,TTGCACAA,0.0972
23,TAAGCTGA,0.208
24,CGTTAGTC,0.042
25,CCTGGTAG,-0.209

row,Sequence,PBM E-score
1,GCACGTGA,0.0273
2,AATATTAC,0.347
3,CGTCCGAA,0.1
4,CAGAATGG,-0.00601
5,CCCTAACC,-0.157
6,CGGAGGTA,-0.0635
7,GTGCTCTA,-0.119
8,CATAACGG,-0.00107
9,GTTAGTCA,0.266
10,AGCCAACT,-0.117
11,ACAGACAA,0.29
12,ATCAGCAG,0.191
13,TATATGGA,-0.0332
14,CTGGAATC,-0.0416
15,ACGCGTAA,0.176
16,CGCTCCAA,0.0125
17,ACCAATAC,-0.106
18,CTTAATTC,0.177
19,ATATTTGG,0.146
20,GCAATACC,-0.0457
21,CCTGGAAA,-0.0814
22,AGCAACGG,0.0958
23,AGGATAGA,-0.0415
24,AATATTAT,0.194
25,ATTGATTG,0.133

row,Sequence,PBM E-score
1,GATTAACA,0.163
2,ACTCTCGA,0.141
3,CTCCACCA,-0.193
4,CACGGATA,0.22
5,CTATATAG,0.0376
6,CTCGCGAC,0.15
7,CGCATATC,0.318
8,ATACATAC,-0.195
9,ACAGAAAC,0.116
10,CATTTCAA,0.174
11,ATTATCAC,0.151
12,ACCAAAAT,0.0849
13,TAATAATA,0.29
14,CCCGCCTA,0.0947
15,AGGTACAT,-0.172
16,GGCTGTAC,-0.0764
17,ATGTAACG,0.257
18,ACTCGACT,-0.153
19,ACATTATG,0.0893
20,CCGGTTAG,0.0658
21,CAAATGGA,0.0716
22,CTAAGCAC,0.294
